From ChEMBL document CHEMBL5606460, “ASAP - DENV-2 NS2B-NS3 protease fluorescence single point” (2024)
Out of some 2,000 compounds screened, about 110 (5.5%) showed an effect of 50% or more. For the sample, strong results were picked, then their nearest neighbours and some compounds at random.

Target: Genome polyprotein (dengue virus type 2) (UniProt P29990)

Question: O=C(Nc1cccc2cccnc12)C1CCNCC1 was tested. Which inhibition (Thailand/16681/1984, Concentration 49.95 uM, Number of replicates 2.0, Standard deviation 0.4211783883506398 %) did it give?
Answer: Its inhibition is -0.871%.

Question: And the inhibition (Thailand/16681/1984, Concentration 99.9 uM, Number of replicates 2.0, Standard deviation 1.2273405052219766 %)?
Answer: Its inhibition is 51.5%.

Question: What does the source list for Nc1nccc2cc(Br)ccc12?
Answer: inhibition (Thailand/16681/1984, Concentration 49.95 uM, Number of replicates 2.0, Standard deviation 5.1898726049351325 %): -2.94%; inhibition (Thailand/16681/1984, Concentration 99.9 uM, Number of replicates 2.0, Standard deviation 6.552121336877266 %): -2.95%

Question: How did the inhibition (Thailand/16681/1984, Concentration 198.0 uM, Number of replicates 2.0, Standard deviation 9.166560145189157 %) turn out when COc1ccc(Cl)c2sc(NC(=O)c3ccccc3NS(=O)(=O)c3ccc(Cl)cc3)nc12 was run?
Answer: Its inhibition is 8.28%.

Question: What does the source list for CC(C)Nc1nc2ccc(C(=O)Nc3nnc4cccnn34)cc2[nH]1?
Answer: inhibition (Thailand/16681/1984, Concentration 49.5 uM, Number of replicates 2.0, Standard deviation 0.47864102228875616 %): -2.54%; inhibition (Thailand/16681/1984, Concentration 99.01 uM, Number of replicates 2.0, Standard deviation 0.9476878624230379 %): -0.35%; inhibition (Thailand/16681/1984, Concentration 198.0 uM, Number of replicates 2.0, Standard deviation 0.5058242222917364 %): 4.68%

Question: Which inhibition (Thailand/16681/1984, Concentration 49.95 uM, Number of replicates 2.0, Standard deviation 1.3762045228616064 %) does the source give for Cc1cc(CO)c2cccc(NC(=O)CC3CNC3)c2n1 here?
Answer: Its inhibition is 7.76%.

Question: And the inhibition (Thailand/16681/1984, Concentration 99.9 uM, Number of replicates 2.0, Standard deviation 1.6376626661863318 %)?
Answer: Its inhibition is 14.8%.

Question: Cc1cc(CO)c2cccc(Cc3cccc(NC(=O)CCC4CCNCC4)c3)c2n1 was tested. Which inhibition (Thailand/16681/1984, Concentration 49.95 uM, Number of replicates 2.0, Standard deviation 1.9905342893580933 %) did it give?
Answer: The inhibition was 36.1%.

Question: What about the inhibition (Thailand/16681/1984, Concentration 99.9 uM, Number of replicates 2.0, Standard deviation 0.13016565259146895 %) of the same compound?
Answer: The inhibition was 90.2%.

Question: What does the source list for Cc1cc(CO)c2cccc(Cc3ccccc3NC(=O)CCC3CCNCC3)c2n1?
Answer: inhibition (Thailand/16681/1984, Concentration 49.95 uM, Number of replicates 2.0, Standard deviation 0.7055143046624119 %): -4.33%; inhibition (Thailand/16681/1984, Concentration 99.9 uM, Number of replicates 2.0, Standard deviation 1.236554143481246 %): 6.21%

Question: How did the inhibition (Thailand/16681/1984, Concentration 49.95 uM, Number of replicates 2.0, Standard deviation 0.1263380443971036 %) turn out when Cc1cc(CO)c2cccc(Cc3cccc(NC(=O)C[C@H]4CCCN4)c3)c2n1 was run?
Answer: The inhibition was -4.58%.

Question: What about the inhibition (Thailand/16681/1984, Concentration 99.9 uM, Number of replicates 2.0, Standard deviation 0.8674748654209231 %) of the same compound?
Answer: The inhibition was -4.17%.

Question: With Cc1cc(CO)c2cccc(Cc3cccc(NC(=O)CNC4CC4)c3)c2n1 as the compound, how does the inhibition (Thailand/16681/1984, Concentration 49.95 uM, Number of replicates 2.0, Standard deviation 1.5245757174015988 %) read?
Answer: Its inhibition is 0.182%.

Question: And the inhibition (Thailand/16681/1984, Concentration 99.9 uM, Number of replicates 2.0, Standard deviation 1.8285218036822166 %)?
Answer: Its inhibition is 7.46%.

Question: How did the inhibition (Thailand/16681/1984, Concentration 49.95 uM, Number of replicates 2.0, Standard deviation 1.87682580099837 %) turn out when Cc1cc(CO)c2cccc(NC(=O)C[C@H]3CCCN3)c2n1 was run?
Answer: Its inhibition is 7.72%.

Question: What about the inhibition (Thailand/16681/1984, Concentration 99.9 uM, Number of replicates 2.0, Standard deviation 2.520000533440925 %) of the same compound?
Answer: Its inhibition is 13.9%.

Question: For Cc1cc(CO)c2cccc(NCC3CCNCC3)c2n1, which inhibition (Thailand/16681/1984, Concentration 49.95 uM, Number of replicates 2.0, Standard deviation 0.8313641199663653 %) is on record?
Answer: Its inhibition is -6.22%.

Question: What about the inhibition (Thailand/16681/1984, Concentration 99.9 uM, Number of replicates 2.0, Standard deviation 1.3048073716258033 %) of the same compound?
Answer: Its inhibition is 0.772%.

Question: Cc1cc(CO)c2cccc(NC(=O)CCC3CCNCC3)c2n1 was tested. Which inhibition (Thailand/16681/1984, Concentration 49.95 uM, Number of replicates 2.0, Standard deviation 0.01891415691253689 %) did it give?
Answer: Its inhibition is 99.7%.

Question: And the inhibition (Thailand/16681/1984, Concentration 99.9 uM, Number of replicates 2.0, Standard deviation 0.03175377284289565 %)?
Answer: The inhibition was 99.6%.

Question: Which inhibition (Thailand/16681/1984, Concentration 49.95 uM, Number of replicates 2.0, Standard deviation 0.9721935995806666 %) does the source give for Cc1cc(CO)c2cccc(Cc3cccc(NC(=O)Cc4c(C)c5c(=O)[nH]n(C)c5[nH]c4=O)c3)c2n1 here?
Answer: The inhibition was 38.4%.

Question: And the inhibition (Thailand/16681/1984, Concentration 99.9 uM, Number of replicates 2.0, Standard deviation 1.6660426680996274 %)?
Answer: Its inhibition is 65.6%.

Question: With Cc1cc(CO)c2cccc(NC(=O)CC3CCNCC3)c2n1 as the compound, how does the inhibition (Thailand/16681/1984, Concentration 49.95 uM, Number of replicates 2.0, Standard deviation 2.142909982415651 %) read?
Answer: Its inhibition is 8.3%.

Question: And the inhibition (Thailand/16681/1984, Concentration 99.9 uM, Number of replicates 2.0, Standard deviation 0.2007188026491294 %)?
Answer: The inhibition was 53.9%.

Question: What does the source list for Cc1cc(CO)c2cccc(Cc3ccccc3NC(=O)Cc3c(C)c4c(=O)[nH]n(C)c4[nH]c3=O)c2n1?
Answer: inhibition (Thailand/16681/1984, Concentration 49.95 uM, Number of replicates 2.0, Standard deviation 2.5458058686723866 %): 22.5%; inhibition (Thailand/16681/1984, Concentration 99.9 uM, Number of replicates 2.0, Standard deviation 1.6741240734205003 %): 45.5%

Question: How did the inhibition (Thailand/16681/1984, Concentration 49.95 uM, Number of replicates 2.0, Standard deviation 1.6565788461475972 %) turn out when Cc1cc(CO)c2cccc(NC(=O)Cc3c(C)c4c(=O)[nH]n(C)c4[nH]c3=O)c2n1 was run?
Answer: The inhibition was 17.7%.

Question: What about the inhibition (Thailand/16681/1984, Concentration 99.9 uM, Number of replicates 2.0, Standard deviation 1.9416844060600267 %) of the same compound?
Answer: Its inhibition is 32.2%.

Question: With Cc1cc(N)c2cccc(Br)c2n1 as the compound, how does the inhibition (Thailand/16681/1984, Concentration 49.95 uM, Number of replicates 2.0, Standard deviation 5.849609152234285 %) read?
Answer: Its inhibition is -8.02%.

Question: And the inhibition (Thailand/16681/1984, Concentration 99.9 uM, Number of replicates 2.0, Standard deviation 5.75747614138947 %)?
Answer: Its inhibition is -7.97%.

Question: How did the inhibition (Thailand/16681/1984, Concentration 49.95 uM, Number of replicates 2.0, Standard deviation 1.1797806526631314 %) turn out when Cc1cc(CO)c2cccc(Cc3ccccc3NC(=O)Cc3c[nH]c4ccccc34)c2n1 was run?
Answer: The inhibition was 5.6%.

Question: And the inhibition (Thailand/16681/1984, Concentration 99.9 uM, Number of replicates 2.0, Standard deviation 0.9471475819719768 %)?
Answer: Its inhibition is 13.1%.

Question: How did the inhibition (Thailand/16681/1984, Concentration 49.5 uM, Number of replicates 2.0, Standard deviation 3.5107220562143744 %) turn out when CNC(=O)c1cc(Cl)ccc1NS(=O)(=O)c1cc(Cl)cc(C(=O)NC)c1OC was run?
Answer: Its inhibition is -1.24%.

Question: And the inhibition (Thailand/16681/1984, Concentration 99.01 uM, Number of replicates 2.0, Standard deviation 4.644293157051252 %)?
Answer: The inhibition was 1.93%.

Question: And the inhibition (Thailand/16681/1984, Concentration 198.0 uM, Number of replicates 2.0, Standard deviation 3.3165321375743706 %)?
Answer: Its inhibition is 8.2%.

Question: Which inhibition (Thailand/16681/1984, Concentration 25.0 uM, Number of replicates 1.0) does the source give for O=Cc1ccc(N2CCC(C(=O)Nc3ccc(F)cc3C(F)(F)F)CC2)cc1 here?
Answer: Its inhibition is 12.5%.

Question: Which results are given for O=C(O)c1cnn(C2CCN(C(=O)c3ccnc4[nH]cnc34)CC2)c1?
Answer: inhibition (Thailand/16681/1984, Concentration 49.5 uM, Number of replicates 2.0, Standard deviation 1.214191700010942 %): -2.48%; inhibition (Thailand/16681/1984, Concentration 99.01 uM, Number of replicates 2.0, Standard deviation 1.7130868961137902 %): -2.88%; inhibition (Thailand/16681/1984, Concentration 198.0 uM, Number of replicates 2.0, Standard deviation 1.3863533153956358 %): -2.86%

Question: What does the source list for COc1ccccc1OCCn1cc(C2CCNCC2)c(C)n1?
Answer: inhibition (Thailand/16681/1984, Concentration 49.5 uM, Number of replicates 2.0, Standard deviation 0.4008605306484476 %): -1.35%; inhibition (Thailand/16681/1984, Concentration 99.01 uM, Number of replicates 2.0, Standard deviation 0.8515456477601485 %): 0.612%; inhibition (Thailand/16681/1984, Concentration 198.0 uM, Number of replicates 2.0, Standard deviation 0.3007587308619815 %): 2.21%
